AGP1 TOR yeast – modulators of AGP1-GFP expression in yeast TOR pathway, primary screen, cell-based, multiplex flow cytometry, S. cerevisiae, MLPCN library. 3 h; GFP as percent of DMSO wells. GFP response vs DMSO, % at 10 µM. 0.02% of 320,000 active;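 active = GFP response relative to DMSO above a set limit, near screen average plus 3 SD, cut at about 150% in these data; inconclusive = fewer than 70 cells counted for the yeast strain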;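 note: median GFP channel fluorescence of the gated AGP1 strain per well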
CIT2 TOR yeast – modulators of CIT2-GFP expression in yeast, primary screen, S. cerevisiae, GFP fusion, multiplex flow cytometry, MLPCN library | GFP response vs DMSO, % at 10 µM | AID 2029, 2009 | S. cerevisiae CIT2-GFP strain, 3 h; 100 means same as DMSO wells | 0.065% of 320,000 active;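 active = GFP response relative to DMSO above a set limit, near the screen mean plus 3 SD, cut at about 150% in these data; inconclusive = Fewer than 70 cells measured for a yeast strain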;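 note: ratio of well median GFP fluorescence to mean of DMSO wells on the plate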
LAP4 TOR yeast – modulators of LAP4-GFP expression in yeast, primary screen, S. cerevisiae, multiplex flow cytometry, MLPCN library | 0.34% of 320,000 active | AID 2023, 2009 | GFP response vs DMSO, % at 10 µM | 3 h; median GFP as percent of DMSO wells;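 active = GFP response vs DMSO above a set limit, about the screen mean plus 3 SD, cut at about 150% in these data; inconclusive = under 70 cell events counted for the yeast strain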
MEP2-GFP yeast – modulators of MEP2-GFP levels in yeast, primary screen, S. cerevisiae, multiplex flow cytometry, MLPCN library; S. cerevisiae MEP2-GFP strain, 3 h; 100% = DMSO control level; GFP response vs DMSO, % at 10 µM; 0.51% of 330,000 active; AID 2016, 2009;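 active = GFP response versus DMSO above a set limit, roughly screen mean plus 3 SD, cut at about 180% in these data; inconclusive = fewer than 70 cells counted for a yeast strain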;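 note: median GFP fluorescence of the barcode-gated MEP2-GFP cells per well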
Myeloid diff 2 – induction of myeloid progenitor differentiation, primary screen, cell-based, flow cytometry, MLPCN library. 1% of 360,000 active. AID 624256, 2012. calls only at 10 µM. ER-HoxA9 myeloid progenitors, lysozyme-GFP differentiation;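 active = normalized GFP-positive differentiation at or above the plate's own cutoff, the solvent-only control mean plus 3 SD; inconclusive = no clear call, values can overlap the other calls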;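 note: cells exposed to compound for four days before flow analysis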
RPL19A TOR yeast – RPL19A-GFP expression modulators in yeast, primary screen, cell-based, S. cerevisiae, multiplex flow cytometry, MLPCN. AID 2025, 2009. 0.3% of 330,000 active. S. cerevisiae RPL19A-GFP strain, 3 h; hits give low values. percent response vs DMSO, % at 10 µM;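 active = percent response vs DMSO below 50%; inconclusive = fewer than 70 events counted for the yeast strain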;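 note: median channel GFP fluorescence of the barcoded RPL19A-GFP strain; lower means less RPL19A-GFP as with rapamycin TOR inhibition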
Hits are given with their value; - = inactive; ? = inconclusive; . = not tested or not shown; + = active, no number; [ ] = remark or other dose. An excerpt weighted towards active compounds, which were near 1.8% of everything screened.

SMILES	AGP1 TOR yeast	CIT2 TOR yeast	LAP4 TOR yeast	MEP2-GFP yeast	Myeloid diff 2	RPL19A TOR yeast
COc1ccc(N(CCC#N)C(=O)/C(C#N)=C\c2cccs2)cc1	-	-	-	-	-	-
C=CCN(Cc1ccco1)S(=O)(=O)c1ccc(Cl)cc1	-	156[may fluoresce green]	-	-	-	-
CCNC(=S)NNC(=O)c1cc(-c2ccc(OCC)cc2)nc2ccccc12	?	?	-	361[may fluoresce violet]	-	22[may fluoresce violet]
CCOc1ccc(NC(=O)C/C(C)=N/NC(=O)COc2ccc(Br)cc2C)cc1	-	?	-	252[may fluoresce violet]	-	-
O=C(c1ccc(F)cc1)C1CCN(C(=S)Nc2ccc(F)cc2)CC1	-	-	-	-	-	-
CCn1c(-c2ccc[nH]c2=O)nc2ccccc21	-	-	-	-	+	-
Cc1cccn2c(=O)c3cc(C(=O)NCCc4ccccc4)c(=N)n(CCCn4ccnc4)c3nc12	.	-	-	208	-	-
O=C(c1cccc(C(F)(F)F)c1)N1CCOc2ccccc21	-	-	-	-	-	-
COc1ccc(C(=O)Nc2cc(-c3ccccc3)nn2-c2ccccc2F)cc1	-	-	-	-	+	-
COc1ccc(-c2cc(C(=O)N3CCN(C(c4ccccc4)c4ccccc4)CC3)no2)cc1OC	-	-	-	-	-	-
O=C(Nc1ccc(Cl)cc1)C1C2C=CC3(O2)C1C(=O)N(CCN1CCCCC1)C3C(=O)NC1CCCCC1 (configuration not stated)	-	?	-	387[may fluoresce violet]	-	-
O=S(=O)(NCCc1csc(-c2cccnc2)n1)c1ccc2c(c1)OCCO2	-	-	-	-	+	-
CCOC(=O)c1c(NC(=O)C(C)OC(=O)C2=COCCO2)sc2c1CCCC2 (configuration not stated)	-	-	-	-	-	-
COc1ccc(C(=O)N=c2sc3c(C)ccc(OC)c3n2C)cc1	-	-	-	-	+	-
COc1ccc(NC(=O)COC(=O)CN2C(=O)C3CC=CCC3C2=O)c([N+](=O)[O-])c1 (configuration not stated)	-	-	-	-	-	-
C[C@@]12C(=O)N(c3cccc(F)c3)C(=O)N1[C@H](c1ccc(Cl)cc1)[C@@H]1C(=O)N(C3CCCCC3)C(=O)[C@@H]12	-	-	-	-	-	-
COCCOC(=O)c1cc(C(=O)c2cc(F)ccc2O)coc1=N	-	-	-	-	+	-
Cc1ccc(N/C=C/c2onc(C)c2[N+](=O)[O-])cc1	-	-	-	-	-	-
O=Cc1cc2ccccc2nc1SCCCF	-	-	-	-	+	-
O=C(Nc1nccs1)C(Br)C(Br)c1ccccc1 (configuration not stated)	-	-	-	-	-	-
O=C(NC(=S)Nc1cccc(Cl)c1N1CCCCC1)c1ccc2c(c1)OCCO2	-	-	-	-	-	-
COc1cc2c(cc1OC)CN(C(=O)c1ccc(S(=O)(=O)N3CCCC3)cc1)CC2	-	-	-	-	-	-
O=C(/C=C/c1ccncc1)c1ccc2c(c1)OCCO2	-	-	-	-	.	-
Cc1[nH]c(C)c(S(=O)(=O)N(Cc2ccccc2)C(C)(C)C)c1C(=O)N1CCCC1	-	-	-	-	-	-
Cc1cc(C)cc(NC(=O)C2(c3cccs3)CCOCC2)c1	-	-	-	-	-	-
O=C(COc1ccc(Br)cc1)Nc1ccc([N+](=O)[O-])cn1	.	?	-	249.6[may fluoresce violet]	-	-
COc1cccc(C(=O)Nc2ccc(Oc3cccc(C(F)(F)F)c3)nc2)c1	-	-	-	-	-	-
CSc1cccc(N2CC(C(=O)N(Cc3nnc(-c4ccccc4Cl)o3)C3CC3)CC2=O)c1 (configuration not stated)	-	-	-	-	+	-

Screens deposited in PubChem BioAssay by NMMLSC.
